The panel holds about 79,000 compounds, 15% with a hit somewhere; the sample as a whole holds those more often. No stated cut-off is given here; in the data, active means growth inhibition above about 70%; inactive means the rest. Where a SMILES comes first, the peptide text is derived from it. The star is where a group is joined. Cbz = O=C(OCc1ccccc1)*
Tests used:
[1] = NCI Yeast Anticancer Drug Screen. Data for the rad50 strain (AID 155);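 further: 0% = growth of vehicle-only cultures of the same strain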; details: S. cerevisiae rad50 strain growth inhibition; at 50.0 µM; stronger effect = higher value
How it was run: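 Compounds were tested on a yeast strain with an engineered DNA damage repair alteration; the reported value is growth inhibition normalised to vehicle treatment.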

[2] = NCI Yeast Anticancer Drug Screen. Data for the mec2-1 strain (AID 157); details: S. cerevisiae mec2-1 strain, at 50.0 µM, stronger effect = higher value
How it was run: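 Cells of the genetically defined mec2-1 yeast strain are incubated with test compound. Inhibition of growth is calculated against vehicle-treated controls.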

[3] = NCI Yeast Anticancer Drug Screen. Data for the sgs1 mgt1 strain (AID 161);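 further: 0% = growth of cultures given vehicle only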; details: S. cerevisiae sgs1 mgt1 strain, at 50.0 µM, stronger effect = higher value
How it was run: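 Read-out: growth inhibition vs vehicle controls. Cells: mutant yeast strain deficient in DNA damage repair.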

[4] = NCI Yeast Anticancer Drug Screen. Data for the cln2 rad14 strain (AID 165);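 further: 0% = growth equal to vehicle treated cultures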; details: S. cerevisiae cln2 rad14 strain, at 50.0 µM, stronger effect = higher value
How it was run: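 The screen exposed genetically defined yeast (cln2 rad14) to test compounds and scored growth inhibition relative to vehicle-treated controls.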

[5] = NCI Yeast Anticancer Drug Screen. Data for the bub3 strain (AID 167); details: S. cerevisiae bub3 mutant strain, at 50.0 µM, stronger effect = higher value
How it was run: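 Growth of a checkpoint-deficient yeast mutant is measured after compound exposure. Values represent inhibition relative to vehicle.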

[6] = NCI Yeast Anticancer Drug Screen. Data for the mlh1 rad18 strain (AID 175); details: S. cerevisiae mlh1 rad18 strain growth inhibition; at 50.0 µM; stronger effect = higher value
How it was run: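 Compound-treated yeast growth, normalised to vehicle controls. Strain bears defined DNA repair mutations.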

Measured: growth inhibition

CN(C)c1ccc(/C=C(/NC(=O)c2ccccc2)C(N)=O)cc1
inactive: [1] 13.9% | [2] 4.55% | [3] 8.95% | [4] 8.1% | [5] 7.6% | [6] 5.1%

CCCC(=O)OC(CCC1CCCO1)CCC1CCCO1 (configuration not stated)
inactive: [1] 0.3% | [2] -14.9% | [3] 10.4% | [4] 23.9% | [5] -6.35% | [6] 19.6%

COc1cc(CCCCC(=O)O)cc(Br)c1OC
inactive: [1] -17.7% | [2] -1.95% | [3] 4.9% | [4] -33.7% | [5] 29.8% | [6] -3.85%

Cc1cccc(C)c1NC(=O)N1CCN(C)CC1
inactive: [1] 1.9% | [2] 14.3% | [3] -3.3% | [4] -75.8% | [5] -9.45% | [6] -18.6%

CCOC(=O)C(C)Sc1ncnc2nc[nH]c12 (configuration not stated)
inactive: [1] -12.8% | [2] 4.4% | [3] -3.15% | [4] 20.9% | [5] 18% | [6] -0.9%

NC(=S)c1ccc[n+](Cc2c(Cl)cccc2Cl)c1
inactive: [1] 11.9% | [2] 3.6% | [3] -0.8% | [4] -13.3% | [5] -0.15% | [6] -4.4%

Cc1ccc(S(=O)(=O)NC(=O)NCc2cccc(Cl)c2)cc1
inactive: [1] -0.3% | [2] 28.2% | [3] 19.8% | [4] -15.6% | [5] 13.9% | [6] 6.3%

COC(=O)c1nc(NN)[nH]c(=O)c1C
inactive: [1] -2.1% | [2] -21.1% | [3] -27.6% | [4] 3.35% | [5] -26.6% | [6] -15.1%

S=C(NCc1ccncc1)Nc1ccccc1Cl
inactive: [1] 2.75% | [2] -0.5% | [3] -4.7% | [4] 12.7% | [5] 6.1% | [6] 9.55%

O=C(O)CCSC1=CC(=O)C(SCCC(=O)O)=CC1=O
inactive: [1] 5.35% | [2] -13.2% | [3] -1.4% | [4] -75.7% | [5] 4.9% | [6] -15.2%

N#CCCC1C(C#N)C2CC1C1C3C=CC(C3)C21 (configuration not stated)
inactive: [1] 9.1% | [2] 11.2% | [3] 30.5% | [4] 28.5% | [5] -4.5% | [6] 26.2%

CCC(=O)NCC(=O)O
inactive: [1] -4.15% | [2] -10.6% | [3] -16.1% | [4] 0.3% | [5] 8.15% | [6] -6.15%

OC(Cc1cccc(=S)[nH]1)(c1ccccc1)c1ccccc1
inactive: [1] -7.35% | [2] -7.25% | [3] -9.25% | [4] -37.9% | [5] -1.8% | [6] -26.3%

N#Cc1c(-c2ccco2)cc(-c2ccc(N)cc2)[nH]c1=O
inactive: [1] -0.6% | [2] 4.7% | [3] 17.7% | [4] 15.8% | [5] -8.9% | [6] 6.9%

O=C(NC(Cc1c[nH]c2ccccc12)C(=O)O)C(=O)c1c[nH]c2ccccc12 (configuration not stated)
inactive: [1] -9.9% | [2] -14.6% | [3] 27.5% | [4] 0.9% | [5] 15.2% | [6] 4.2%

CCN(CC)C1=Nc2ccccc2N(c2ccccc2)C(SC)=C1
inactive: [1] -1.4% | [2] -6.9% | [3] 6.15% | [4] -6.45% | [5] 2.25% | [6] 14.5%

CC(C)c1nnnn1C12CC3CC(CC(C3)C1)C2
inactive: [1] 2.75% | [2] -13.2% | [3] 1% | [4] -17.4% | [5] -3.3% | [6] 11.5%

C=CC12c3c4cc(OC)cc3OC1C(O)CCC2CC4 (configuration not stated)
inactive: [1] -8.05% | [2] 8.85% | [3] -6.2% | [4] 9.85% | [5] 4.5% | [6] 5.65%

CSc1cnn(CCC#N)c(=O)n1
inactive: [1] 16.4% | [2] 14.1% | [3] 19.9% | [4] 2.4% | [5] 15.7% | [6] 2.35%

CC(=O)OCCc1ccc2c(c1)OCO2
inactive: [1] -0.1% | [2] -11.8% | [3] 6.05% | [4] -30.9% | [5] -16.9% | [6] -6.15%

CN(C)CCCNC=O
inactive: [1] -30.2% | [2] -10.9% | [3] -26.2% | [4] -11.2% | [5] -0.45% | [6] 23.6%

c1csc(-c2nn3c(C45CC6CC(CC(C6)C4)C5)nnc3s2)c1
inactive: [1] 10.9% | [2] -15.3% | [3] -20.1% | [4] -11.3% | [5] 2.3% | [6] -12.8%

COC(=O)C#Cc1cccc(OC)c1OC
inactive: [1] 22.1% | [2] 14.9% | [3] 22.9% | [4] -31.2% | [5] 12.3% | [6] 10.2%

COc1ccc(C(=O)C(C)C(O)C(=O)O)c(O)c1C (configuration not stated)
inactive: [1] 8.15% | [2] 14.9% | [3] -1.25% | [4] 2% | [5] -16.5% | [6] 9.15%

CCOc1ncc(C[n+]2csc(CCO)c2C)c(N)n1
inactive: [1] -4.95% | [2] -8.7% | [3] 8.25% | [4] 0.8% | [5] -19.9% | [6] -5.35%

Nc1ccc(S(=O)(=O)NO)cc1
inactive: [1] -12.1% | [2] -3.95% | [3] -2.55% | [4] -27.1% | [5] -2.2% | [6] 11.3%

Cc1ccc(S(=O)(=O)N/N=C/C(C)c2cccnc2)cc1 (configuration not stated)
inactive: [1] -9% | [2] 6.8% | [3] 4% | [4] 13.6% | [5] 5.9% | [6] 7.05%

CNC(=O)c1cc(OC)ccc1O
inactive: [1] -25.9% | [2] -9.7% | [3] -4.3% | [4] -32.3% | [5] -3.6% | [6] 12.4%

COc1ccc(-c2cc3cc(CCCOC4OC(COC5OCC(O)C(O)C5O)C(O)C(O)C4O)cc(OC)c3o2)cc1OC (configuration not stated)
inactive: [1] 31% | [2] 17.4% | [3] 34.6% | [4] 23.8% | [5] 8.8% | [6] 23.4%

COC1OC(COS(C)(=O)=O)C2OC(C)(C)OC12 (configuration not stated)
inactive: [1] 11.6% | [2] 1.85% | [3] 3.55% | [4] 11.6% | [5] -9.3% | [6] 21.9%

COC(=O)[C@@]1(C(C)CC(=O)O)CCCCC1=O (some centres not stated)
inactive: [1] -11.6% | [2] -16.4% | [3] -38.2% | [4] -7.35% | [5] -20.8% | [6] -13.2%

O=C(CN1CCC(O)(c2ccc(F)cc2)CC1)N1CCN(C/C=C/c2ccccc2)CC1
inactive: [1] 42% | [2] 7.1% | [3] 9.8% | [4] 22.6% | [5] -1.7% | [6] 20.8%

CCCCN(CCCC)C(=O)C(=O)C(C)C(=O)CC (configuration not stated)
inactive: [1] -3.6% | [2] -2.75% | [3] 14.7% | [4] -1.05% | [5] 12.3% | [6] 25.7%

CS(=O)(=O)OC1CCCCC1OS(C)(=O)=O (configuration not stated)
inactive: [1] 3.15% | [2] 8.25% | [3] 22.2% | [4] -1.85% | [5] 7.55% | [6] 9.15%

CCC1(c2ccccc2)Nc2ccccc2C1=Nc1ccccc1 (configuration not stated)
inactive: [1] 20.1% | [2] 15.5% | [3] 20.2% | [4] 9.5% | [5] 11.7% | [6] 27.4%

O=C(NC(Cc1ccccc1)C(=O)N1CCCC1C(=O)O)OCc1ccccc1 (stereo not drawn) (Cbz-Phe-Pro-OH; configuration not given here)
inactive: [1] 7.75% | [2] 2.55% | [3] -7.05% | [4] -13.9% | [5] -1.75% | [6] 5.05%

CC(=O)c1ccc2c(c1)-c1ccc(C(C)=O)cc1-2
inactive: [1] -11.9% | [2] -0.7% | [3] -14.4% | [4] -11% | [5] -10.8% | [6] -7.6%

OCC12CCCC(OC1)O2 (configuration not stated)
inactive: [1] -8.6% | [2] -14.7% | [3] -25.9% | [4] 0.2% | [5] 13.8% | [6] -4.65%

CC(=O)C1=C(O)C2(O)C(=O)c3c(c(C)c4ccc(C)c(O)c4c3O)CC2C(N)C1=O (configuration not stated)
inactive: [1] 9.85% | [2] 38.1% | [3] 14.2% | [4] 11.7% | [5] 19% | [6] 4%

Cc1csc(NC(=O)C2C3CCC(O3)C2C(=O)O)n1 (configuration not stated)
inactive: [1] 22.1% | [2] -11.2% | [3] -6.5% | [4] 10.4% | [5] -4.95% | [6] -12.6%

O=C(N/N=C\c1ccc(Cl)cc1Cl)c1ccc(F)cc1
inactive: [1] -10.5% | [2] -10.8% | [3] -7.75% | [4] 0.3% | [5] -1.15% | [6] -4.1%

O=C(OCc1ccccc1)N(Cc1ccccc1)S(=O)(=O)c1ccccc1
inactive: [1] 26.1% | [2] 34.8% | [3] 14.9% | [4] 5.5% | [5] 13.6% | [6] 0.4%

— PubChem BioAssay (NCI)
